High-throughput results deposited in PubChem by several laboratories.
EWS-Fli inh – inhibitors of EWS/Fli oncoprotein transcriptional activity. A673 NR0B1-luciferase reporter, viability-normalised. inhibition, % at 12.6 µM. 0.67% of 350,000 active. AID 651661;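 active = mean inhibition of at least 50% after viability correction, with every replicate also passing that limit; inconclusive = mean reaches 50% but only one of two replicates passes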;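 note: firefly luciferase signal divided by Alamar Blue viability fluorescence both relative to DMSO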
EBV LMP1 NFkB – reduces LMP1-driven NF-kappaB luciferase signal. LMP1-induced NF-kappaB luciferase reporter cells, luminescence. AID 504558. 0.69% of 350,000 active. inhibition, % at 12.5 µM; in the data active = inhibition above about 41%; inconclusive = no clear call, values can overlap the other calls
TWEAK-Fn14 inh – inhibitors of TWEAK-Fn14 interaction signaling; inhibition, % at 10 µM; 2% of 360,000 active; AID 1159606; TWEAK-stimulated Fn14 reporter cells, luciferase luminescence, 8 h; in the data active = inhibition above about 50%
LGR2 inh – inhibitors of bursicon-induced Drosophila LGR2 receptor cAMP signaling; HEK293 LGR2, CRE-luciferase, bursicon-stimulated, 4 h; inhibition, % at 9.99 µM; 0.35% of 380,000 active; AID 720647;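 active = drop in luminescence signal, shown as inhibition above about 50% in the replicate tests, limit read from the data, passing the limit was not always enough; inconclusive = probably only some replicates passing the limit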;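 note: agonist challenge used bursicon conditioned medium at about half maximal strength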
TROY NFkB inh – inhibitors of TROY-dependent NF-kB signaling. 0.98% of 360,000 active. Q293 LMP1-TROYcd NF-kB luciferase reporter, 4 h. inhibition, % at 10 µM. AID 1347056;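 active = compounds whose plate-normalised and pattern-corrected inhibition of the luciferase reporter signal at the single screening dose is 50% or more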
PAX8 inh HTS – PAX8 transcriptional activity inhibition; inhibition, % at 12.6 µM; 1.2% of 360,000 active; RMG-I TPO-luciferase reporter, SteadyGlo, 24 h;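 active = mean replicate inhibition at least 60% with every replicate also reaching 60%; inconclusive = only one of the two criteria is met; inactive = mean below 60% and not all replicates reaching 60%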;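 note: luciferase light reporting Pax8 driven TPO promoter activity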
Numbers stand for hits; – = inactive; ? = inconclusive; · = no result given; + = active, no number; ! = not confirmed by another sample. Rows were chosen to be rich in hits. Some 3.1% of all compounds tested hit in one or more screens of this group.

SMILES	EWS-Fli inh	EBV LMP1 NFkB	TWEAK-Fn14 inh	LGR2 inh	TROY NFkB inh	PAX8 inh HTS
COc1ccc(C)c2sc(=NC(=O)c3ccccc3)n(C)c12	–	–	–	·	–	–
O=C(Nc1nc(-c2ccccc2)cs1)C1CCCN(S(=O)(=O)c2cccc([N+](=O)[O-])c2)C1 (stereo not drawn)	·	–	–	·	–	–
CCN(CC)c1ccc(/C=N/NC(=O)c2ccc3nc[nH]c3c2)c(O)c1	·	52.7	–	·	–	·
CC(=O)c1c(C)[nH]c(C(=O)Nc2cccc3ccccc23)c1C	–	–	–	–	–	–
CCCOC(=O)Cn1c(=O)c2cc3c(=O)n(CC(=O)OCCC)c(=O)c3cc2c1=O	·	–	–	·	62.5	·
COc1ccc(-c2cc(C(=O)Nc3c(C)n(C)n(-c4ccccc4)c3=O)c3ccccc3n2)cc1	–	–	–	–	–	–
O=C(CNC(=O)c1ccccc1F)c1ccccc1	–	–	62.3	–	–	–
CCOC(=O)c1ccc(NC(=O)c2nc[nH]c2C(=O)NCCNC(=O)c2[nH]cnc2C(=O)Nc2ccc(C(=O)OCC)cc2)cc1	60	–	–	–	–	–
COC(=O)c1ccc(C(=O)NC(=S)Nc2nc3c(s2)CC(C)CC3)cc1 (stereo not drawn)	·	–	109.4	–	93.1	–
Cc1ccc(F)cc1N=Cc1c(O)c2ccccc2oc1=O	·	–	–	·	–	·
CCOC(=O)c1nnc(-c2ccc(C)cc2)nc1Sc1cccc(Cl)c1	·	–	–	·	–	·
C[C@H](CO)N1C[C@H](C)[C@@H](CN(C)C(=O)Nc2ccc(-c3cccs3)cc2)OCc2cnnn2CCCC1=O	–	·	·	–	·	–
CCN(Cc1ccccc1)S(=O)(=O)c1ccc(C(=O)N2CCN(c3nc4ccccc4s3)CC2)cc1	–	–	93	–	–	–
Cn1cccc1-c1cc(C(=O)N2CCc3c([nH]c4ccccc34)C2c2ccccn2)[nH]n1 (stereo not drawn)	–	55	–	–	–	–
C[C@H](CO)N1C[C@H](C)[C@@H](CN(C)S(=O)(=O)c2ccccc2)OCCCC[C@H](C)Oc2ccc(NC(=O)Nc3ccc(C(F)(F)F)cc3)cc2C1=O	–	·	·	–	·	70
C[C@@H]1CN([C@@H](C)CO)C(=O)c2cc(NC(=O)NC3CCCCC3)ccc2O[C@H]1CN(C)C	–	·	·	–	·	–
O=[N+]([O-])c1ccccc1NC(=S)N/N=C/c1ccc(O)c(O)c1	–	–	66	–	66	–
COc1cc(S(=O)(=O)N2CCC(O)(c3cccc(C(F)(F)F)c3)CC2)ccc1-n1cnnn1	·	–	–	–	–	·
Cc1ccccc1NC(=O)NCC1CCN(c2ccc(S(=O)(=O)N3CCOCC3)cc2)CC1	–	–	–	–	–	–
C[C@@H]1CCCCO[C@H](CN(C)C(=O)CCC(F)(F)F)[C@H](C)CN([C@@H](C)CO)C(=O)c2cc(NS(=O)(=O)c3ccc(F)cc3)ccc2O1	–	·	·	–	·	–
C=CCOC(=O)/C(=C\c1ccccc1)NC(=O)c1ccc(C)cc1	–	–	–	–	51	–
Cc1cc(C(=O)Cn2nnc3ccccc3c2=O)c(C)n1-c1ccccc1F	·	–	73	?	82	·
Cc1noc(C)c1NC(=O)N(C)C[C@H]1Oc2c(NS(=O)(=O)c3cn(C)cn3)cccc2C(=O)N([C@@H](C)CO)C[C@H]1C	–	·	·	–	·	·
O=C(O)CC(CCc1ccccc1)OC1OC(CO)C(O)C(O)C1O (stereo not drawn)	–	–	59	–	–	·
CN1C(=O)c2cc(NS(=O)(=O)c3ccccc3Cl)ccc2OC[C@H]2O[C@@H](CC(=O)O)CC[C@@H]21	–	·	·	–	·	–
SMILES	EWS-Fli inh	EBV LMP1 NFkB	TWEAK-Fn14 inh	LGR2 inh	TROY NFkB inh	PAX8 inh HTS
Cc1ccc(-n2nc3ccc(N)cc3n2)cc1	·	–	–	·	–	·
O=C(Nc1ccccc1)N1CC(=O)N2[C@H](CO)[C@H](c3ccc(C#Cc4cccnc4)cc3)[C@@H]2C1	–	·	·	–	·	–
COc1ccc(NC(=O)c2cccc(S(=O)(=O)Nc3ccc(Br)cc3)c2)cn1	–	–	64.1	–	–	–
Cc1ccc(S(=O)(=O)N(C(=O)c2ccncc2)c2ccc(OC(=O)c3ccncc3)cc2)c(C)c1	–	–	50.4	–	–	–
CC(C)C[C@@H](CN1CCC[C@H]1CN1C(=O)C(=O)NC[C@@H]1Cc1ccccc1)N1C[C@H](Cc2ccccc2)N(CC2CCCCCC2)C(=O)C1=O	–	·	–	?	–	64.6
O=C1NC(=O)/C(=C\c2ccc(OCc3cccc(C(=O)O)c3)c(Cl)c2)N1	–	?	–	83	–	–
COc1ccc([Si](C)(C)[C@H]2[C@H](CCn3cc(CCO)nn3)O[C@@]3(C(=O)N(Cc4cccc(N5CCOC5=O)c4)c4ccccc43)[C@@H]2C)cc1	–	·	·	·	·	83.4
CC(=O)N1[C@H](CO)[C@H](c2ccc(C3=CCCC3)cc2)[C@H]1CNC(=O)CN(C)C	–	·	·	–	·	–
CN1C(=O)[C@@H]2[C@@H](C[C@]3(COc4ccccc4)OC[C@H]2/C3=C\c2ccccc2)C1=O	–	·	·	·	·	–
O=C(C1CCC1)N1CC2(C1)[C@@H](c1ccccc1)[C@@H](CO)N2Cc1cncnc1	–	·	·	–	·	·
Cc1ccnc(NC(=O)Nc2ccc3c(c2)N(C)C(=O)CS3)c1	·	–	52	–	–	–
S=C(NCCc1ccccc1)N/N=C/c1cccc(Cl)c1Cl	–	–	–	–	–	–
CC1C/C(=C/c2ccccn2)C(=O)/C(=C/c2ccccn2)C1 (stereo not drawn)	·	90	64	·	–	·
COc1ccc2c3c([nH]c2c1)[C@H](CO)N(C(=O)CN(C)C)CC31CN(Cc2ccccc2Cl)C1	–	·	·	–	·	·
C[C@@H]1CCCCO[C@@H](CN(C)C(=O)c2ccncc2)[C@H](C)CN([C@H](C)CO)C(=O)c2cc(NS(=O)(=O)c3ccc(F)cc3)ccc2O1	–	·	·	–	·	–
Cc1cccc(Cc2cnc(N3C(=N)SC(c4ccccc4)C3=O)s2)c1 (stereo not drawn)	–	–	–	–	–	–
COc1ccc(C=C2CS(=O)(=O)CC(=Cc3ccc(OC)cc3)C2=O)cc1	60	91	88	+	56	77
NCCCS(=O)(=O)O	–	54!	–	–	–	–
Cc1ccc(-c2ccc3c(c2)O[C@H](CN(C)Cc2ccccn2)[C@@H](C)CN([C@@H](C)CO)S3(=O)=O)cc1	58	·	·	–	·	·
C[C@@H]1CCCCO[C@@H](CN(C)C(=O)Nc2ccccc2)[C@H](C)CN([C@@H](C)CO)C(=O)c2cc(NC(=O)c3ccccc3)ccc2O1	–	·	·	–	·	–
CS(=O)(=O)N(CC(=O)N/N=C/c1cccc2c1OCCO2)c1ccccc1Br	·	–	–	·	–	·
CC1CCN(c2ccc(-c3ccc(NC(=O)C(F)(F)F)cc3)nn2)CC1	·	46	62	·	–	·
Cc1cc(Nc2cccc(Cl)c2)nc(N2CCOCC2)n1	·	–	92.5	–	90.6	–
CC(C)c1ccc(-n2nc3ccc(N)cc3n2)cc1	–	–	50.8	·	–	–
CCCCCc1nc2sc3c(c2c(=O)n1NC(=O)c1ccc([N+](=O)[O-])cc1)CC(C)(C)OC3	–	–	70	–	–	–
